The values below come from PubChem BioAssay (NCI).

The panel holds about 79,000 compounds, 15% with a hit somewhere; the sample as a whole holds those more often. Unmarked numbers belong to inactive results. Active and inactive are the calls of the source. No stated cut-off is given here; in the data, active means growth inhibition above about 70%; inactive means the rest.

The nature of experiment [1]: NCI Yeast Anticancer Drug Screen. Data for the rad50 strain (AID 155).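 Further: 0% = growth of vehicle-only cultures of the same strain.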 The note with it: S. cerevisiae rad50 strain growth inhibition; at 50.0 µM; hits give high values. A digest of the protocol: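 Readout: growth inhibition relative to vehicle-treated cultures. Compound exposure was carried out in a genetically defined yeast strain deficient in DNA damage repair.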
The nature of experiment [2]: NCI Yeast Anticancer Drug Screen. Data for the mec2-1 strain (AID 157). The note with it: S. cerevisiae mec2-1 strain, at 50.0 µM, hits give high values. A digest of the protocol: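 Compounds were applied to mec2-1 yeast cells. Their growth was then compared with that of vehicle-treated cultures to give growth inhibition.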
Experiment [3] in a line: NCI Yeast Anticancer Drug Screen. Data for the sgs1 mgt1 strain (AID 161).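 Further: 0% = growth of cultures given vehicle only.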 The note with it: S. cerevisiae sgs1 mgt1 strain, at 50.0 µM, hits give high values. The gist of the method: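 Yeast cells carrying a defined DNA-repair defect were exposed to test compounds. Growth inhibition was measured relative to vehicle-treated controls.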
A short description of experiment [4]: NCI Yeast Anticancer Drug Screen. Data for the cln2 rad14 strain (AID 165).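 Further: 0% = growth equal to vehicle treated cultures.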 The following applies: S. cerevisiae cln2 rad14 strain, at 50.0 µM, hits give high values. The gist of the method: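 Strain: cln2 rad14 yeast, altered in cell cycle control and DNA damage repair. Read-out: growth inhibition vs vehicle.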
The nature of experiment [5]: NCI Yeast Anticancer Drug Screen. Data for the bub3 strain (AID 167). The note with it: S. cerevisiae bub3 mutant strain, at 50.0 µM, hits give high values. The gist of the method: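 Readout: yeast growth inhibition, expressed relative to vehicle-only wells. The test organism is a mutant strain from a panel with lesions in DNA repair or checkpoint genes.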
A short description of experiment [6]: NCI Yeast Anticancer Drug Screen. Data for the mlh1 rad18 strain (AID 175). The following applies: S. cerevisiae mlh1 rad18 strain growth inhibition; at 50.0 µM; hits give high values. A digest of the protocol: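 A repair-deficient yeast strain is exposed to test compound, and growth is scored relative to vehicle-treated controls.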

As for `O=C1c2cn[nH]c2C(c2ccccc2)N1c1ccccc1` (configuration not stated), the growth inhibition is 44.1% in experiment [1]; 6.8% in experiment [2]; 22.6% in experiment [3]; 24.3% in experiment [4]; 27.9% in experiment [5]; 38.9% in experiment [6].

Regarding `COc1cc(C2C(C(=O)O)=C(COC(C)=O)Oc3cc4c(cc32)OCO4)cc(OC)c1OC` (configuration not stated), the growth inhibition in experiment [1] was -9.9%; in experiment [2] it was -15.4%; in experiment [3], -25.4%; in experiment [4] it was -19.2%; in experiment [5] it was -4.1%; in experiment [6], -8.6%.

`CC(Sc1ccc([N+](=O)[O-])cn1)C(=O)O` (configuration not stated): the growth inhibition in experiment [1] was 2.55%; in experiment [2], 12.9%; in experiment [3], 13.5%; in experiment [4], -37%; in experiment [5] it was -25.9%; in experiment [6], 30.9%.

Regarding `OCC1OC(n2cnc3c(Cl)nc(Nc4ccc(Cl)c(Cl)c4)nc32)CC1O` (configuration not stated), the growth inhibition in experiment [1] is 7.45%; in experiment [2], -0.2%; in experiment [3], -12.9%; in experiment [4], -0.4%; in experiment [5], -16.9%; in experiment [6], 66%.

On to `CCOC(=O)c1cn(CC)c2cc3c(cc2c1=O)SCS3`, for which the growth inhibition in experiment [1] was -37.3%; in experiment [2] it was -18.9%; in experiment [3] it was -16.6%; in experiment [4] it was 29.9%; in experiment [5] it was 19.4%; in experiment [6] it was 41%.

As to `CC1CC[P+](c2ccccc2)(c2ccccc2)CC1`, the growth inhibition in experiment [1] was 22.9%; in experiment [2], 17.4%; in experiment [3], 30.3%; in experiment [4], 4.5%; in experiment [5], 22.1%; in experiment [6] it was 32.5%.

For `COC(=O)c1nc(N)nc(C(=O)OC)c1C(=O)/C=C/c1ccccc1`, the growth inhibition is -4.2% in experiment [1]; -8.5% in experiment [2]; -21.5% in experiment [3]; -16.1% in experiment [4]; -26.4% in experiment [5]; -17.6% in experiment [6].

`Nc1ccccc1Br`: the growth inhibition in experiment [1] is 29.6%; in experiment [2] it was 34.5%; in experiment [3], 21.4%; in experiment [4], -31%; in experiment [5] it was 12.2%; in experiment [6], 20.6%.

Turning to `CC(=O)Oc1cc(OC(C)=O)c(OC(C)=O)c2c1CCCC2`, the growth inhibition in experiment [1] is 6.45%; in experiment [2] it was 14.8%; in experiment [3], 6.65%; in experiment [4], -91.1%; in experiment [5] it was 16.4%; in experiment [6] it was 56.7%.

As for `NC1=NN(O)C2=CC(Br)C=CC2=N1` (configuration not stated), the growth inhibition is 10.3% in experiment [1]; -7.4% in experiment [2]; 11.6% in experiment [3]; 7.55% in experiment [4]; 43.1% in experiment [5]; 22.4% in experiment [6].

As to `O=C1OC(Oc2ccccc2OC2OC(=O)c3ccccc32)c2ccccc21` (configuration not stated), the growth inhibition in experiment [1] is -6.9%; in experiment [2], 3.7%; in experiment [3], 0.4%; in experiment [4] it was 5.95%; in experiment [5], -5.05%; in experiment [6] it was 9.85%.

`CNC(=O)N(C)C(=O)c1ccncc1C(=O)N(C(=O)NC1CCCCC1)C1CCCCC1`: the growth inhibition was 32.6% in experiment [1]; 2.2% in experiment [2]; 7.15% in experiment [3]; 20.8% in experiment [4]; -3.95% in experiment [5]; 1.65% in experiment [6].

Regarding `O=C=Nc1ccc(Cc2ccc(N=C=O)cc2)cc1`, the growth inhibition is -13.7% in experiment [1]; 6.7% in experiment [2]; -7.45% in experiment [3]; -15.2% in experiment [4]; -23.9% in experiment [5]; -36.5% in experiment [6].

Take `CCC(=O)OCCN(C)C`: the growth inhibition is -28% in experiment [1]; -50.4% in experiment [2]; 0.65% in experiment [3]; 10.8% in experiment [4]; -19.3% in experiment [5]; -8.35% in experiment [6].

`CC1(c2ccccc2)CC(c2cccc([N+](=O)[O-])c2)=NO1` (configuration not stated): the growth inhibition in experiment [1] is 27.4%; in experiment [2], 15.9%; in experiment [3], 36.9%; in experiment [4], 34.9%; in experiment [5], 28.6%; in experiment [6], 23.4%.

Turning to `COc1ccc(-c2cc(C(=O)Nc3cccc(C(F)(F)F)c3)[nH]c(=S)n2)cc1`, the growth inhibition in experiment [1] was -26.2%; in experiment [2] it was -7.95%; in experiment [3], -42%; in experiment [4] it was 19.3%; in experiment [5], -14.1%; in experiment [6], -20.9%.

In the case of `CC[n+]1c(C)sc2cc(Cl)c(-c3ccccc3)cc21`, the growth inhibition in experiment [1] is 23.4%; in experiment [2], 17.2%; in experiment [3] it was 30.4%; in experiment [4], -6.25%; in experiment [5], -3.25%; in experiment [6] it was 34.1%.

Take `CC1(C)C(=O)CC[C@]2(C)[C@H]3C(=O)C=C4[C@H]5C[C@@](C)(C(=O)O)CC[C@]5(C)CC[C@@]4(C)[C@]3(C)CC[C@@H]12`: the growth inhibition in experiment [1] is -4.8%; in experiment [2], -5.95%; in experiment [3], -3.85%; in experiment [4] it was -16.1%; in experiment [5], 0.15%; in experiment [6], -0.95%.

As to `COC(=O)/C(C#N)=C(/NCCN)Nc1ccccc1`, the growth inhibition in experiment [1] was -10.5%; in experiment [2], -16.4%; in experiment [3] it was -39%; in experiment [4], 10.1%; in experiment [5], -3.1%; in experiment [6], -8.15%.

Regarding `c1ccc([P+](Cc2ccc(C[P+](c3ccccc3)(c3ccccc3)c3ccccc3)cc2)(c2ccccc2)c2ccccc2)cc1`, the growth inhibition in experiment [1] was 48.2%; in experiment [2] it was 35.6%; in experiment [3] it was 29.4%; in experiment [4], 40.5%; in experiment [5], 47.9%; in experiment [6], 37.5%.

`NCCCNCCS`: the growth inhibition in experiment [1] is 19.6%; in experiment [2], 1.5%; in experiment [3], 22.6%; in experiment [4], 18.3%; in experiment [5] it was 2.5%; in experiment [6], 17.1%.

For `C/C(=N/NC(N)=O)C1c2ccccc2Cc2ccccc21`, the growth inhibition is 18.1% in experiment [1]; -2.25% in experiment [2]; 4.85% in experiment [3]; -0.3% in experiment [4]; 16.9% in experiment [5]; -8.15% in experiment [6].

Regarding `O=C(O)c1cc2c(c3c1CCCC3)CCC1CCCC21` (configuration not stated), the growth inhibition in experiment [1] was 13.2%; in experiment [2], 26.4%; in experiment [3], 33.4%; in experiment [4], -6.25%; in experiment [5], 20.8%; in experiment [6] it was 27.9%.

Consider `COc1ccc(C2N3CCCCC3[C@@H]3c4[nH]c5ccccc5c4CCN23)c(OC)c1` (some centres not stated), for which the growth inhibition in experiment [1] is -30.2%; in experiment [2], -24.4%; in experiment [3] it was -26.6%; in experiment [4], 6.1%; in experiment [5] it was -5.3%; in experiment [6] it was -9.65%.

Take `CCCCCCCCCCCCOP(=O)(CC(=O)NCc1cc(C(C)(C)C)c(O)c(C(C)(C)C)c1)OCCCCCCCCCCCC`: the growth inhibition in experiment [1] is -1.55%; in experiment [2] it was 3.3%; in experiment [3], 21.9%; in experiment [4], -7.3%; in experiment [5], -2.9%; in experiment [6] it was -9.9%.

Regarding `COc1ccc2nccc(/C=C/CC3CCN(C(C)=O)CC3)c2c1`, the growth inhibition in experiment [1] is 31.8%; in experiment [2] it was 29.4%; in experiment [3], 88.2% (active); in experiment [4], 45.6%; in experiment [5], 31.6%; in experiment [6], 74.8% (active).

For `COC(=O)[C@]1(C)CCC[C@@]2(C)C1CC[C@@]13C=C(C(C)C)[C@@H](CC1=O)CC23` (some centres not stated), the growth inhibition was 10.7% in experiment [1]; 4.7% in experiment [2]; -1.7% in experiment [3]; 32.7% in experiment [4]; 26.4% in experiment [5]; 19.1% in experiment [6].

`O=C(c1ccc(Cl)cc1Cl)C(CS(=O)(=O)O)CS(=O)(=O)O`: the growth inhibition in experiment [1] was -20.9%; in experiment [2], -27.2%; in experiment [3], -5.8%; in experiment [4], -49.4%; in experiment [5], -5.6%; in experiment [6] it was -1.1%.

In the case of `C[Si](C)(C)/C(=N/Nc1ccc([N+](=O)[O-])cc1[N+](=O)[O-])c1ccccc1`, the growth inhibition in experiment [1] was -13.2%; in experiment [2], 9.9%; in experiment [3] it was -12.9%; in experiment [4], -13.6%; in experiment [5], -7.9%; in experiment [6], -7.15%.

Regarding `CCn1cnc2c(=O)n(C)c(=O)n(C)c21`, the growth inhibition in experiment [1] is -31.8%; in experiment [2] it was -17.9%; in experiment [3] it was 4%; in experiment [4], -36%; in experiment [5], -0.55%; in experiment [6], -0.95%.

With `CCCC(CCCC(=O)O)C(=O)O` (configuration not stated), the growth inhibition was -4% in experiment [1]; -9.8% in experiment [2]; 0.95% in experiment [3]; -8.2% in experiment [4]; 11.9% in experiment [5]; 6.1% in experiment [6].

In the case of `CC(=O)Nc1ccc(N=NN(C)c2ccccc2)cc1`, the growth inhibition in experiment [1] was 29.4%; in experiment [2], 36%; in experiment [3], 47.1%; in experiment [4], 5.45%; in experiment [5], 19.8%; in experiment [6] it was 44.4%.

As for `COc1ccc(/C=C/c2c([N+](=O)[O-])c(=O)n(C)c(=O)n2C)cc1`, the growth inhibition in experiment [1] is -14.7%; in experiment [2] it was 0.95%; in experiment [3], -3.1%; in experiment [4], 16.1%; in experiment [5] it was 2.65%; in experiment [6] it was -10.2%.

With `CC(=O)Oc1ccccc1OC(=S)N(C)C`, the growth inhibition in experiment [1] was 11.2%; in experiment [2], -7.35%; in experiment [3] it was -5.5%; in experiment [4] it was -39.2%; in experiment [5], 15.8%; in experiment [6] it was -26.8%.

With `Cc1cccc(OC(=O)Oc2cccc(C)c2)c1`, the growth inhibition in experiment [1] is -5.75%; in experiment [2], -9.25%; in experiment [3] it was -4.35%; in experiment [4], -15.7%; in experiment [5], 20.6%; in experiment [6] it was 31.1%.

Take `O=[N+]([O-])c1cccnc1Sc1ncccn1`: the growth inhibition is -7.25% in experiment [1]; -12.2% in experiment [2]; -10.2% in experiment [3]; -23.1% in experiment [4]; -25.6% in experiment [5]; -6.2% in experiment [6].

In the case of `OCCc1nccnn1`, the growth inhibition was -2.65% in experiment [1]; 5.8% in experiment [2]; 1.9% in experiment [3]; -1.35% in experiment [4]; 4.65% in experiment [5]; -3.6% in experiment [6].
